Data as given in PubChem BioAssay (NCATS).
Inconclusive results are not listed. Where a call stands in place of a potency, no number is given. Active and inactive are the calls of the source. The call rests on the fitted dose curve; in most records, active means well fitted cell-killing curve with a large enough effect; inconclusive means small, poorly fitted or top-dose-only effect; inactive means no such curve, though single readings can be large or run the other way.

Assay: Quantitative High-Throughput drug screen in 47 multiple myeloma cell lines against the NCATS MIPE library collection: NCIH929_DSMZ cell viability assay (AID 1918978); further: nearly all actives have a fitted effect of over 35% in size
Conditions: NCI-H929 myeloma viability, CellTiter-Glo ATP, 48 h; series mostly up to 45.8 µM
From the text: PI: Beverly A. Mock Ph.D.
Laboratory of Cancer Biology and Genetics,
Center for Cancer Research, National Cancer Institute,
National Institute of Health, Bethesda, Maryland
Drug resistance and disease progression are common in multiple myeloma (MM) patients, underscoring the need for new therapeutic combinations. […] We hypothesized that effective combinations would reduce MYC expression and enhance p16 activity. […] These preclinical data identify potentially useful drug combinations for evaluation in drug-resistant MM and reveal potential mechanisms of combined drug sensitivity.
Described herein is the primary MIPE qHTS used to cherrypick compounds. Validated compounds were then further tested for potential synergistic activiy.
[1] Peat TJ, Gaikwad SM, Dubois W, Gyabaah-Kessie N, Zhang S, Gorjifard S, Phyo Z, Andres M, Hughitt VK, Simpson RM, Miller MA, Girvin AT, Taylor A, Williams D, D'Antonio N, Zhang Y, Rajagopalan A, Flietner E, Wilson K, Zhang X, Shinn P, Klumpp-Thomas C, McKnight C, Itkin Z, Chen L, Kazandijian D, Zhang J, Michalowski AM, Simmons JK, Keats J, Thomas CJ, Mock BA. Drug combinations identified by high-throughput screening promote cell cycle transition and upregulate Smad pathways in myeloma. Cancer Lett. 2023 Aug 1;568:216284. doi: 10.1016/j.canlet.2023.216284. Epub 2023 Jun 24. PMID: 37356470; PMCID: PMC10408729.
SEQUENCE No. (e.g., 1, 2, 3, etc.); […] (e.g., Cells, Incubation, Reagent, etc.); VALUE and DESCRIPTION.
1; Cells; 5 uL; white, solid bottom 1536-well Greiner assay plate.
2; Compounds; 23 nL; Kalypsis pin tool (Wako USA) equipped with a 1536-well pin head to transfer to the assay plates.
3; Incubation; 48 hours; 37C incubation.
4; Reagent;5uL; CellTiter Glo (Promega).
5; Detector; 425V; Luminescence; Viewlux PerkinElmer.
NOTES (numbers refer to Sequence numbers above)
1. The cell-based screening methods employed in this study were like those previously published. Briefly, the corresponding myeloma cell lines were screened in 1,536-well plates with 500 cells, 5-uL per well for inhibition of cell viability (assessed by measuring ATP levels with CellTiterGlo).
2. NCATS MIPE 4.0 library of approved and investigational drugs were added using the Kalypsis pin tool. Wells treated with DMSO only for 100% viability and media only for 0% viability were used as controls.
3. The assay plates were covered and incubated for 48 hours in a 37C, 5% CO2 incubator with controlled humidity.
4. After 48 hours, CellTilter-GloTM luminescent substrate mix (Promega) reagent was added to the assay plate and plates we incubated for 5 min at room temperature.
5. Signal was measured as median relative luminescence units on a ViewLux (PerkinElmer) multiplate reader.
[1] Heske CM, Davis MI, Baumgart JT, Wilson K, Gormally MV, Chen L, Zhang X, Ceribelli M, Duveau DY, Guha R, Ferrer M, Arnaldez FI, Ji J, Tran HL, Zhang Y, Mendoza A, Helman LJ, Thomas CJ. Matrix Screen Identifies Synergistic Combination of PARP Inhibitors and Nicotinamide Phosphoribosyltransferase (NAMPT) Inhibitors in Ewing Sarcoma. Clin Cancer Res. 2017 Dec 1;23(23):7301-7311. doi: 10.1158/1078-0432.CCR-17-1121. Epub 2017 Sep 12. PMID: 28899971; PMCID: PMC6636827.
Potency means the concentration at half of the fitted maximal effect.

Row | Structure (SMILES) | Potency
1 | C[C@@H]1O[C@@H](O[C@H]2C[C@@H](O)[C@]3(CO)[C@H]4[C@H](O)C[C@]5(C)[C@@H](C6=CC(=O)OC6)CC[C@]5(O)[C@@H]4CC[C@]3(O)C2)[C@H](O)[C@H](O)[C@H]1O | 59 nM (active)
2 | Cn1cc(C2=C(c3cn(C4CCN(Cc5ccccn5)CC4)c4ccccc34)C(=O)NC2=O)c2ccccc21 | 5900 nM (active)
3 | C#CCN(C)[C@H](C)Cc1ccccc1 | inactive
4 | C[C@@H]1[C@@H](CC(C[C@H]2O[C@@H]3O[C@]4(C)CC[C@@H]5[C@H](C)CC[C@@H]([C@H]2C)[C@@]35OO4)C[S+](=O)([O-])c2ccc(COC(=O)N(C)C)cc2)O[C@@H]2O[C@]3(C)CC[C@H]4[C@H](C)CC[C@@H]1[C@@]24OO3 (stereo partly specified) | 83.3 nM (active)
5 | Cn1c(CCCC(=O)O)nc2cc(N(CCCl)CCCl)ccc21 | 13200 nM (active)
6 | Fc1ccc(C(OCCN2CCN(CCCc3ccccc3)CC2)c2ccc(F)cc2)cc1 | 13200 nM (active)
7 | CNC(=O)c1ccc(N2C(=S)N(c3ccc(C#N)c(C(F)(F)F)c3)C(=O)C23CCC3)cc1F | 1320 nM (active)
8 | Cc1cccc(C)c1NC(=O)CN1CCCC1=O | inactive
9 | Cc1sc2c(c1C)C(c1ccc(Cl)cc1)=N[C@@H](CC(=O)OC(C)(C)C)c1nnc(C)n1-2 | 148 nM (active)
10 | CC(O)(CS(=O)(=O)c1ccc(F)cc1)C(=O)Nc1ccc(C#N)c(C(F)(F)F)c1 (stereo unspecified) | 187 nM (active)
11 | COC[C@@H](NC(C)=O)C(=O)NCc1ccccc1 | inactive
12 | COc1ccc(C(CN(C)C)C2(O)CCCCC2)cc1 (stereo unspecified) | inactive
13 | NCC1(CC(=O)O)CCCCC1 | inactive
14 | O=C1CC[C@@]2(O)[C@H]3Cc4ccc(O)c5c4[C@@]2(CCN3CC2CC2)[C@H]1O5 | inactive
15 | Cc1cc(SCc2sc(-c3ccc(C(F)(F)F)c(F)c3)nc2C)ccc1OCC(=O)O | 20900 nM (active)
16 | CN1CCN(C(=O)O[C@H]2c3nccnc3C(=O)N2c2ccc(Cl)cn2)CC1 | inactive

Row | Structure (SMILES) | Potency
17 | COC[C@H]1OC(=O)c2coc3c2[C@@]1(C)C1=C(C3=O)C2CCC(=O)[C@@]2(C)C[C@H]1OC(C)=O (stereo partly specified) | 469 nM (active)
18 | N[C@@H](Cc1ccc(N(CCCl)CCCl)cc1)C(=O)O | 3320 nM (active)
19 | CC(C)CC(N(C)C)C1(c2ccc(Cl)cc2)CCC1 (stereo unspecified) | inactive
20 | COc1ccc2c(c1OC)CN1CCc3cc4c(cc3C1C2)OCO4 (stereo unspecified) | inactive
21 | CC1=C2C[C@@H]3[C@@H](CC=C4C[C@@H](O)CC[C@@]43C)[C@@H]2CC[C@]12O[C@H]1C[C@H](C)CN[C@H]1[C@H]2C | inactive
22 | COC1(CS(=O)c2ccccc2)CCN(CCc2c[nH]c3ccc(F)cc23)CC1 (stereo unspecified) | inactive
23 | CCCC(C)(COC(N)=O)COC(=O)NC(C)C (stereo unspecified) | inactive
24 | CNCC(O)c1ccc(O)cc1 (stereo unspecified) | inactive
25 | O=P1(NCCCl)OCCCN1CCCl (stereo unspecified) | inactive
26 | COc1ccc(C(=O)c2c(C)n(CCN3CCOCC3)c3ccccc23)cc1 | inactive
27 | CN(C)CCc1ccc(O)cc1 | inactive
28 | C=C(C)[C@H]1Cc2c(ccc3c2O[C@@H]2COc4cc(OC)c(OC)cc4[C@@H]2C3=O)O1 | 1870 nM (active)
29 | CN(C)CCN(C)CCc1ccc(Cl)c(Cl)c1 | inactive
30 | CN(C)[C@@H]1C(=O)C(C(N)=O)=C(O)[C@@]2(O)C(=O)C3=C(O)c4c(O)cccc4[C@@](C)(O)[C@H]3C[C@@H]12 | inactive
31 | C[C@@H]1[C@@H](C(=O)C[C@H]2O[C@@H]3O[C@]4(C)CC[C@@H]5[C@H](C)CC[C@@H]([C@H]2C)[C@@]35OO4)O[C@@H]2O[C@]3(C)CC[C@H]4[C@H](C)CC[C@@H]1[C@@]24OO3 | 132 nM (active)
